Experimental data as given in the supplement of paper PMC11219838.
A number with no mark means an inactive call.

Legend:
Conditions in all cases: 60 µM; 5 days; temperature: 20 °C
[1] = test system: Meloidogyne hapla J2; test: proportion of mobile M. hapla J2 relative to DMSO control (fraction of DMSO control); higher = more viable, less nematicidal, active = 0.7 or less
In short: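 About 25 M. hapla J2 were added per 96-well well in distilled water, and compound was pinned to 60 µM final (0.6% v/v DMSO). Sealed plates were shaken at 200 rpm for 5 days at 20 °C, then 2 µL 1 M NaOH was added before microscopic mobility scoring. Mobility was divided by the mean of eight DMSO wells on the same plate, and two biological replicates were averaged.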

[2] = test system: Caenorhabditis elegans dauer (daf-2(e1370)); test: proportion of mobile C. elegans dauer larvae relative to DMSO control (fraction of DMSO control); higher = more viable, less nematicidal, active = 0.63 or less; extreme values may be limits of the assay
In short: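 Compound was added by pinning to 60 µM final, giving 0.6% v/v DMSO, in 96-well plates containing about 20 C. elegans dauers per well in liquid NGM. These dauers came from synchronized larvae held on MYOB plates with E. coli OP50 for 48 h at 25 °C. Plates were sealed and shaken at 200 rpm at 20 °C for 5 days. Under a dissection microscope, the proportion of mobile worms was scored relative to DMSO wells, and two biological replicates were averaged.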

[3] = test system: Ditylenchus dipsaci; test: proportion of mobile D. dipsaci (mixed stage) relative to DMSO control (fraction of DMSO control); higher = more viable, less nematicidal, active = 0.86 or less; extreme values may be limits of the assay
In short: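 D. dipsaci were grown on pea plants in Gamborg B-5 agar and extracted through a filter funnel into water, and about 20 worms were added per 96-well well in distilled water. Compound was pinned to 60 µM final (0.6% v/v DMSO), and sealed plates were shaken at 200 rpm for 5 days at 20 °C. After 2 µL 1 M NaOH was added, mobile worms were scored microscopically. Mobility was expressed relative to DMSO controls and averaged over two biological replicates.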

| SMILES | proportion of mobile M. hapla J2 [1] | proportion of mobile C. elegans dauer larvae [2] | proportion of mobile D. dipsaci [3] |
| --- | --- | --- | --- |
| Cc1ccc(-c2nnc(SCC(=O)Nc3ccc(Br)c(C)c3C)o2)cc1 | 1.03 | 1 | 1 |
| N#Cc1ccccc1CSc1nnc(-c2ccccc2)o1 | 0.841 | 1 | 1 |
| Brc1ccc(OCc2nc(-c3cccs3)no2)cc1 | 0.963 | 1 | 1 |
| Brc1ccc(-c2noc(COc3ccccc3)n2)cc1 | 0.602 (active) | 1 | 1 |
| COc1ccc(-c2noc(COc3ccc4c(c3)CCCC4)n2)cc1 | 0.959 | 1 | 1 |
| Cc1cccc(-c2noc(-c3cccc(Cl)c3)n2)c1 | 1 | 1 | 1 |
| COc1ccc(Cl)cc1-c1noc(COc2ccccc2)n1 | 0.953 | 1 | 1 |
| O=C(CSc1nnc(-c2ccc(Cl)cc2)o1)Nc1nccs1 | 0.917 | 1 | 1 |
| Cc1cc(OC(C)c2nc(-c3ccccn3)no2)ccc1Cl (configuration not stated) | 1.03 | 1 | 1 |
| Clc1ccccc1-c1noc(-c2ccccc2Cl)n1 | 1.02 | 1 | 1 |
| Cc1ccccc1OCc1nc(-c2ccc(F)cc2)no1 | 0.909 | 1 | 1 |
| Fc1ccccc1-c1nc(-c2ccccc2)no1 | 0.991 | 1 | 1 |
| Cc1cccc(-c2noc(COc3ccccc3Cl)n2)c1 | 0.894 | 1 | 1 |
| Cc1ccc(-c2nnc(SCC(=O)Nc3c(C)cc(C)cc3C)o2)cc1 | 0.979 | 1 | 1 |
| CCCCCOC(=O)CSc1nnc(-c2ccc(Cl)cc2Cl)o1 | 0.737 | 1 | 1 |
| Cc1c(C)n(C(=O)CSc2nnc(-c3ccccc3)o2)c2ccccc12 | 0.982 | 1 | 1 |
| c1ccc(-c2noc(COc3cccc4ccccc34)n2)nc1 | 0.936 | 1 | 1 |

| SMILES | proportion of mobile M. hapla J2 [1] | proportion of mobile C. elegans dauer larvae [2] | proportion of mobile D. dipsaci [3] |
| --- | --- | --- | --- |
| CCOc1cc(-c2nc(-c3ccc(C)nc3OCC)no2)cc(OCC)c1OCC | 0.908 | 1 | 1 |
| O=C(CSc1nnc(-c2ccco2)o1)c1ccc(Br)cc1 | 0.997 | 1 | 1 |
| COc1cccc(-c2noc(COc3cccc(C)c3C)n2)c1 | 1.04 | 1 | 1 |
| Cc1ccoc1-c1nnc(-c2ccco2)o1 | 0.949 | 1 | 0.833 (active) |
| COc1nc2ccc(C)cc2cc1-c1noc(-c2cccnc2)n1 | 0.972 | 1 | 1 |
| CCOc1cc(-c2nc(-c3ccc(OC)cc3)no2)cc(OCC)c1OCC | 0.998 | 1 | 1 |
| CCOC(=O)c1ccc(NC(=O)c2ccccc2-c2nc(-c3cccc(C)c3)no2)cc1 | 0.777 | 1 | 1 |
| Cc1ccc(-c2noc(-c3cccc(Br)c3)n2)cc1 | 1.04 | 1 | 1 |
| COc1ccc(Cl)cc1NC(=O)CSc1nnc(-c2ccncc2)o1 | 0.98 | 1 | 1 |
| Cc1ccc(C)c(-c2nc(-c3ccncc3)no2)c1 | 1.09 | 0.385 (active) | 1 |
| O=C(Nc1ccc(-c2noc(COc3ccccc3Cl)n2)cc1)c1ccccn1 | 1.02 | 1 | 1 |
| Cc1cc(C)c(C)c(OCc2nc(-c3ccccc3)no2)c1 | 0.95 | 1 | 1 |
| Cc1ccccc1-c1noc(COc2ccc(Cl)cc2Cl)n1 | 1.02 | 1 | 1 |
| CCn1c(SCc2ccc(OC)cc2)nnc1-c1ccco1 | 0.611 (active) | 1 | 1 |
| COc1ccc(CCC(=O)Nc2ccc(-c3noc(-c4ccc(F)cc4)n3)cc2)cc1 | 0.746 | 1 | 1 |
| CC(=O)Nc1ccc(NC(=O)c2ccccc2-c2nc(-c3ccccc3Cl)no2)cc1 | 0.866 | 1 | 1 |
| Cc1cc(C)c(CSc2nnc(-c3ccccc3)o2)c(C)c1 | 0.962 | 1 | 1 |
